This note sets out measurements from PubChem BioAssay AID778 (Sanford-Burnham Center for Chemical Genomics, 2007).

Structures are written as SMILES. Hit rate of the full screen: of about 96,000 compounds, about 20,000 (21%) were called active. The list is a sample of the results. Values without a mark were called inactive.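 The calls were made as follows: active = CYP2C19 inhibition above a set limit at 5 µM in the primary screen (cut at about 50% in these data); inactive = the rest.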

The target of this assay is Cytochrome P450 2C19 (Homo sapiens) (UniProt P33261). Put plainly: blockers of cytochrome P450 2C19 activity – biochemical, luminescence, ADME assay, primary screen (AID 778).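 Also: plate controls were negative control wells for no effect and 2.5 mM tranylcypromine positive control for full effect.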 To be noted: CYP2C19 Supersomes, luciferin-H EGE luminescence, 30 min; at 5 µM; stronger effect = higher value.
Cytochrome P450 2C19 (Homo sapiens), sequence (P33261 whole entry, looked up): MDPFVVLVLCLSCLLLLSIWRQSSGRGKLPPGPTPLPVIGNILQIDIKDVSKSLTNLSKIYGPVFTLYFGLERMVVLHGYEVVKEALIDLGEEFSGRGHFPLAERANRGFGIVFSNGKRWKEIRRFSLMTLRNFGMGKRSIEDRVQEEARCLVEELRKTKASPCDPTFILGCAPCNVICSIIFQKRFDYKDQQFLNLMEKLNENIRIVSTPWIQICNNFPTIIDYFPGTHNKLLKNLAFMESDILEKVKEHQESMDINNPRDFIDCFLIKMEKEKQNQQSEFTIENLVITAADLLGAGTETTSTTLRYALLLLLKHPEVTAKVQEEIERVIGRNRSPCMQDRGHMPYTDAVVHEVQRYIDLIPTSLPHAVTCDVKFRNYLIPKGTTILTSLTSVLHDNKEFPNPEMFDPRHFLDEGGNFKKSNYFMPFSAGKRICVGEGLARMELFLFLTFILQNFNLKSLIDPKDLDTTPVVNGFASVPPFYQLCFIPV
With `CC(=O)c1c(N2CCOCC2)nc(=S)n(Cc2ccccc2)c1C`, the inhibition is 12.8%.

Turning to `COCCCN1C(=O)c2ccc(C(=O)Nc3ccc(OC)cc3OC)cc2C1=O`, the inhibition was 61.8% (active). With `CN1CCN(Cc2nc3c(c(=O)n(C)c(=O)n3C)n2Cc2cccc3ccccc23)CC1`, the inhibition was -17.1%. Turning to `Cc1nc(NCc2ccccc2)c(C(N)=O)c2c1COC(C)(C)C2`, the inhibition was 48.5%. The result for `CCOc1ccc(N=C2SC(C(=O)O)CC(=O)N2C)cc1` (configuration not stated) reads 1.7%.

On to `O=C(CC1NCCNC1=O)Nc1ccc(Oc2ccccc2)cc1` (configuration not stated), for which the inhibition was -0.6%. As for `O=C(Cn1c(=O)sc2ccccc21)Nc1ccc2c(c1)OCCO2`, the figure is 7.6%. Regarding `Cc1cc(NC(=O)COn2nnc3ccccc32)no1`, the inhibition was 28.7%. As for `CCOc1ccc(NC(=O)CCS(=O)(=O)c2ccc3c(c2)CCCN3C(=O)CC)cc1`, the inhibition is 3.3%. Consider `CCc1nnc(NC(=O)CSc2nnc(COc3ccc(C#N)cc3)n2-c2ccccc2)s1`, for which the inhibition is 4.5%. Turning to `Clc1ccc(-n2nnnc2CN2CCCCC2)cc1Cl`, the inhibition was 27.7%.

For the compound `CCOC(=O)c1c(C)[nH]c(C)c1C(=O)CSc1nc(N)cc(N)n1`, the inhibition is 17.6%. As to `N#Cc1ccc(C(c2nnnn2CCc2ccccc2)N2CCCCCC2)cc1` (configuration not stated), the inhibition was 20.5%. The result for `Cc1ccc(NC(=S)NC(=O)c2ccc(-c3ccccc3)cc2)c(C)c1` reads 8.6%. `COc1ccc(C)cc1S(=O)(=O)NCCc1ccccc1`: the inhibition is 54.1% (active). For `CCCCN(C)C(=O)C1CCN(Cc2ccccn2)CC1`, the inhibition was -6.2%. The result for `CCCCc1nc2c(=O)[nH]c3ccccc3c2o1` reads -9.6%. With `CCN(CC)Cc1cc(C(C)=O)ccc1O`, the inhibition was -2.4%. The result for `CS(=O)(=O)NCc1ccc(C(=O)NCc2ccccc2)cc1` reads -8.4%; that for `O=C(Oc1ccccc1)c1ccc2nccnc2c1`, 20.3%; that for `O=C(CSc1nc2ccccc2o1)N1CCN(c2ccc(Cl)cc2)CC1`, 4.3%. As to `O=C(c1ccco1)N1CCN(C(=O)C2CCCN(S(=O)(=O)c3cccc4nsnc34)C2)CC1` (configuration not stated), the inhibition is 1.6%. As for `COc1cccc(NC(=O)C2CCCN2C(=O)OCc2ccccc2)c1` (configuration not stated), the inhibition is 33.1%. As for `CCOC(=O)N1CCC(NC(=O)COc2cc(=O)n(C)c3ccccc23)CC1`, the figure is -16.3%; as for `CCOC(=O)c1c(NC(=O)CCC(=O)NCc2ccco2)sc2c1CCCC2`, 10.1%; as for `NC(=O)CSc1oc(-c2cccs2)nc1S(=O)(=O)c1ccccc1`, 79.2% (active). Take `CCCC(=O)N1c2ccccc2NC2=C(C(=O)CCC2)C1c1ccc(F)cc1` (configuration not stated): the inhibition is 48.1%.

As to `CN(C)CCCNc1c2c(c(C#N)c3nc4ccccc4n13)CCC2`, the inhibition is 0%. The result for `C=CCOC(=O)C1=C(C)NC(SCC(=O)OCC)=C(C#N)C1c1ccc(C)cc1` (configuration not stated) reads 33.7%; that for `COC(=O)c1c(-c2cccs2)csc1NC(=O)CSc1ncnc2sc(C)c(C)c12`, 16.1%; that for `CCOc1ccc(CCNC(=O)C2CCN(c3ccc(N4CCOCC4)nn3)CC2)cc1OCC`, 13.9%. As for `O=C(Cc1c(F)cccc1Cl)N1CCN(C(=O)c2ccco2)CC1`, the inhibition was 11.2%. With `O=C(CC(O)(C(F)(F)F)C(F)(F)F)Nc1ccc(Cl)c(Cl)c1`, the inhibition is 77% (active). Consider `COc1ccc(OC)c(NC(=O)CSc2nc(N)c(-c3ccccc3)c(=O)[nH]2)c1`, for which the inhibition was 11.1%. Take `COc1ccc(OCCCC(=O)Oc2ccc(OC)cc2)cc1`: the inhibition was 6.3%. Turning to `Cc1c(C#N)c2ncn(CC#N)c(=O)c2n1-c1ccccc1`, the inhibition was -12.1%. With `O=C(CSc1nnnn1-c1ccc2c(c1)CCC2)Nc1ccc2c(c1)OCCO2`, the inhibition is -2.7%. On to `Cc1ccc(C2CC(=O)NC(SCC(=O)OCc3ccccc3)=C2C#N)o1` (configuration not stated), for which the inhibition was 82.5% (active). As for `CCc1ccccc1NC1c2ccccc2C(=O)N1c1cccnc1` (configuration not stated), the inhibition was 81.5% (active). On to `COc1ccc2[nH]c(=O)c(CNc3ccc(C)c(C)c3)cc2c1`, for which the inhibition is 24%. On to `COc1ccc(N(CC(=O)N/N=C/c2cccs2)S(=O)(=O)c2ccc(OC)c(OC)c2)cc1`, for which the inhibition was 99.3% (active). Turning to `COc1ccccc1CNC(=O)CCCNS(=O)(=O)c1cccc2nsnc12`, the inhibition was 7.7%. The result for `O=C(Cn1cnc2ccccc2c1=O)NCC1COc2ccccc2O1` (configuration not stated) reads 22.7%. With `O=C(C1=C(O)C(=O)N(Cc2ccccc2)C1c1ccco1)c1ccco1` (configuration not stated), the inhibition is -22.3%. In the case of `CCCc1nnc(NC(=O)CN2C(=O)c3ccccc3S2(=O)=O)s1`, the inhibition was -6.6%. `Cc1ccc(C2CC(c3cccc(Br)c3)n3nc(N)nc3N2)cc1` (configuration not stated): the inhibition is 21.7%. Turning to `COc1ccccc1C(=O)N1CCN=C1SCc1cccnc1`, the inhibition is 88.2% (active). The result for `CCS(=O)(=O)n1nc(-c2ccccc2)nc1SCc1ccccc1` reads 90.1% (active).

For the compound `C=CCSc1nc2ccccc2[nH]1`, the inhibition was 66% (active).

`Cc1oc(-c2ccccc2F)nc1CS(=O)(=O)CC(=O)NCCCN(C)C1CCCCC1`: the inhibition was -10.6%. Turning to `CCn1nc(C(=O)OCC(=O)N2c3ccccc3CC2C)c2ccccc2c1=O` (configuration not stated), the inhibition is 66.9% (active). On to `O=C(c1ccccc1-c1ccccc1)N1CCOCC1`, for which the inhibition is 10.3%. As for `O=S(=O)(Nc1nccs1)c1ccc2c(c1)OCCO2`, the figure is 56.7% (active).

Turning to `O=C(NCc1ccco1)C1CCCN(S(=O)(=O)c2cccc3nonc23)C1` (configuration not stated), the inhibition was 18.2%. For `CCCc1nc(-c2ccccc2O)n(-c2ccccc2)n1`, the inhibition is 34%. On to `Cc1ccc(C(=O)NCC2CCCO2)o1` (configuration not stated), for which the inhibition is -1.3%. As for `COCCn1c(-c2ccc(OC)c(OC)c2)nc2ccccc21`, the figure is 0.9%. Regarding `O=S(=O)(Nc1ccccn1)c1ccc(Oc2ccccc2)cc1`, the inhibition is 90.2% (active).

`Cc1ccc(C(C(=O)NCc2ccco2)N(CC2CCCO2)C(=O)Cn2nnc3ccccc32)cc1` (configuration not stated): the inhibition was 17.2%. The result for `CN(C)c1ccnc2sc3c(=O)n(Cc4ccccc4)cnc3c12` reads 27.4%. As to `COC(=O)c1cn(-c2ccccc2)nc1-c1cccnc1`, the inhibition is 30.5%. The result for `CCN1C(=O)/C(=C2\SC(N3CCCCC3)=NC2=O)c2ccccc21` reads 19.9%.

By inhibition is commonly meant the relative decrease from the control value, in per cent.
